Assay outcomes as filed in PubChem BioAssay.
RECQ1 helicase – qHTS Assay for Inhibitors of RecQ-Like Dna Helicase 1 (RECQ1); ATP-dependent DNA helicase Q1 (Homo sapiens), P46063; RECQ1 DNA unwinding, red fluorescence kinetic read; Potency, µM (top dose mostly 57.3 µM), for the others: top-dose activity, negative = inhibition, usual class: inhibitors; 240,000 tested, 0.54% active;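 also: plate controls were vehicle for no effect and no enzyme for full effect; nearly all actives have a fitted effect of over 30% in size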
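50 nM RECQ1T1 preincubated 15 min with compound in Tris pH 8.0 buffer with MgCl2, DTT, Tween-20 and 2.5 ug/ml poly(dI-dC); started with 200 nM TAMRA/BHQ-2 forked duplex and 2 mM ATP. Unwinding read as fluorescence (525/598 nm), two reads 2 h apart.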
TDP1 inh – qHTS Assay for Inhibitors of Tyrosyl-DNA Phosphodiesterase (TDP1); recombinant TDP1, AlphaScreen DNA substrate cleavage; Potency, µM (top dose mostly 130 µM), inactives show at the highest dose activity change, negative = inhibition, most hits filed as inhibitors; Tyrosyl-DNA phosphodiesterase 1 (Homo sapiens), Q9NUW8; 350,000 tested, 0.28% active; also: nearly all actives have a fitted effect of over 40% in size
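Recombinant human Tdp1 (E. coli-expressed, 1 nM final) preincubated with compounds 15 min at room temperature, then 5'-biotin/3'-phosphotyrosine-FITC DNA substrate (15 nM final) added for 5 min. AlphaScreen beads (10 ug/ml final) added 10 min; cleavage lowers signal.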
BLM inh-1 – qHTS Assay for Inhibitors of Bloom's syndrome helicase (BLM). recombinant BLM DNA unwinding, fluorescence dequenching. RecQ-like DNA helicase BLM (Homo sapiens), P54132. 350,000 tested, 0.2% active. Potency, µM (highest dose often 56.1 µM), without a hit: at the top dose activity change, negative = inhibition, most hits filed as inhibitors;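 also: plate controls were vehicle for no effect and no enzyme for full effect; nearly all actives have a fitted effect of over 35% in size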
GCN5L2 inh – qHTS Assay for Inhibitors of GCN5L2. AID 504327, 2011. Potency, µM (titrated, usually from 58.9 µM), for the others: top-dose activity change, negative = inhibition, usual class: inhibitors. GCN5L2 HAT assay, ThioGlo1 CoA-SH fluorescence. 390,000 tested, 0.21% active
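Free CoA generated was detected with ThioGlo1 (50uM) fluorescence at Ex340nm/Em540nm, read immediately and after 20 min at room temperature. Enzyme, 20 nM in HEPES pH 7.5 buffer, saw compounds 15 min before adding 75uM H3(1-25) peptide and 70uM acetyl-CoA.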
Lamin A splicing – qHTS Assay for Modulators of Lamin A Splicing. 200,000 tested, 0.01% active. HeLa LMNA splicing GFP/RFP minigene ratio, 48 h. Potency, µM (series often up to 46.1 µM), for inactives: at the top dose ratio change, negative = inhibition, actives largely listed as inhibitors; active = well fitted inhibition curve with a large enough effect in the signal ratio, with a control signal flat, not every such curve was filed as active; inconclusive = small, poorly fitted or top-dose-only effect, or effect the other way, or a change in a side signal; the % refers to the signal ratio
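S3 HeLa stable clones carrying a lamin A-EGFP splicing minigene plus DsRed2 were seeded at 600 cells/well in Opti-MEM with 2% FBS, pin-dosed and incubated 48 h at 37°C. Acumen cytometry (488 nm) gave the GFP/RFP total-intensity ratio.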
APE1 inh-1 – qHTS Assay for Inhibitors of the Human Apurinic/apyrimidinic Endonuclease 1 (APE1); DNA repair nuclease/redox regulator APEX1 (Homo sapiens), P27695; recombinant APE1, TAMRA/BHQ-2 abasic DNA cleavage fluorescence; Potency, µM (titrated, usually from 65.8 µM), without a hit: at the top dose activity change, negative = inhibition, usual class: inhibitors; 350,000 tested, 0.35% active;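 also: plate controls were vehicle for no effect and reference inhibitor for full effect; nearly all actives have a fitted effect of over 55% in size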
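Activity was derived from the fluorescence gain between first and third kinetic reads (60 s intervals, ex 525/em 598 nm) after 50 nM THF-abasic TAMRA/BHQ-2 duplex was added to 0.75 nM APE1 preincubated 15 min with compound.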
APE1 dye cs – Counterscreen for APE1 Inhibitors: Fluorescent Dye Displacement Assay | shares compounds with APE1 inh-1 | DNA fluorescent dye displacement counterscreen, fluorescence | Potency, µM (highest dose often 28.5 µM), for the others: top-dose activity change, negative = inhibition, usual class: inhibitors | 480 tested, 7% active;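 also: loss of thiazole orange fluorescence as the dye is displaced from duplex DNA; 0% = ThO with dsDNA and no compound and -100% = ThO without dsDNA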
Endo IV inh – Counterscreen for APE1 Inhibitors: qHTS Assay for Inhibitors of Endonuclease IV; AID 2565, 2010; E. coli Endo IV, fluorogenic AP-site DNA cleavage; shares compounds with APE1 inh-1; Potency, µM (top dose mostly 27.1 µM), for inactives: at the top dose activity change, negative = inhibition, hits mostly inhibitors; 560 tested, 4% active;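 also: plate controls were uninhibited enzyme wells for no effect and no enzyme buffer wells for full effect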
APE1 inh-2 – Confirmation qHTS Assay for Inhibitors of the Human Apurinic/apyrimidinic Endonuclease 1 (APE1); shares compounds with APE1 inh-1; purified APE1, fluorogenic abasic-site DNA cleavage; Potency, µM (titrated, usually from 57.1 µM), inactives show at the highest dose activity change, negative = inhibition, most hits filed as inhibitors; 750 tested, 44% active; AID 2572, 2010; also: nearly all actives have a fitted effect of over 30% in size
APE1 FP – qHTS FP-Based Assay for Inhibitors of the Human Apurinic/apyrimidinic Endonuclease 1 (APE1); Potency, µM (series often up to 28.5 µM), inactives show at the highest dose activity, negative = inhibition, hits mostly inhibitors; 480 tested, 7% active; shares compounds with APE1 inh-1; APE1 binding to TAMRA-labelled double-stranded DNA, fluorescence polarization displacement; AID 2573, 2010
BLM inh-2 – qHTS Confirmation Assay for Inhibitors of Bloom's syndrome helicase (BLM); BLM DNA unwinding, fluorescence quenching, biochemical; shares compounds with BLM inh-1; 220 tested, 40% active; Potency, µM, for the others: max response, negative = inhibition, usual class: inhibitors;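 also: strand separation dequenches TAMRA so unwinding raises red fluorescence; series mostly up to about 69 µM; nearly all actives have a fitted effect of over 45% in size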
* marks the source's active call; other numbers are inactive results; i = inactive; ? = inconclusive; · = no result given; [ ] = remark or other dose. A selection: hits, their analogues and other compounds. The true share with any hit is near 0.9%. Unless noted, calls follow the shape of the dose curve; as a rule, active = well fitted curve in the direction sought with a large enough effect; inconclusive = small, poorly fitted or top-dose-only effect, or another doubt; inactive = no such curve, though single readings can be large; an effect the other way counts as inactive or inconclusive. Unless noted, % is scaled to controls: 0 for no effect and ±100 for the full control effect; potency is read from the fitted curve at half-maximal effect.

SMILES	RECQ1 helicase	TDP1 inh	BLM inh-1	GCN5L2 inh	Lamin A splicing	APE1 inh-1	APE1 dye cs	Endo IV inh	APE1 inh-2	APE1 FP	others
Cc1ccc(/C=c2\sc3nc(-c4ccco4)nn3c2=O)o1	8.3%	-4.1%	25.1µM*	-18.9%	-2.9%	5.62µM*	?	-8.5%	7.94µM*	14.7%	BLM inh-2=-9.7%
Cc1nc2ccc(NC(=S)N3CCOCC3)cc2nc1C	18.5%	2.6%	-9.7%	-8.6%	·	?	0.1%	3.4%	-5.4%[24.4 µM]	6.4%
Cc1cccc(C)c1N1C(=O)[C@@H]2C(c3ccccc3Cl)=NO[C@@H]2C1=O	-2.0%	1.4%	-2.6%	-3.9%	·	-5.7%	·	·	·	·
Cc1ccc(CNC(=O)CCNC(=O)c2ccco2)cc1	6.2%	-2.9%	-0.4%	-20.4%	12.9%	?	-1.7%	0.4%	?	-7.0%
O=C(Nc1ccc(-c2ccc3nncn3n2)cc1)c1ccc(Br)o1	-24.8%	79.4µM*	-11.5%	-12.2%	·	-1.5%	·	·	-40.6%	·
O=C(O)c1cc(-c2ccc(/C=C3\NC(=O)N(c4ccccc4)C3=O)o2)ccc1Cl	25.1µM*	8.91µM*	5.1%	?	·	25.1µM*	·	·	?	·
CCCn1c(-c2ccc(F)cc2)nc2c(NCCN(C(C)C)C(C)C)nc(C)nc21	i	9.3%	-8.9%	·	·	1.7%	·	·	·	·
COc1cccc(CNC(=O)c2ccc3c(c2)N(C)C(=O)C2CCCCN32)c1 (configuration not stated)	·	6.5%	-1.1%	-9.0%	?	·	·	·	·	·
Nc1c(S(=O)(=O)O)cc(Nc2ccc(Nc3nc(Cl)nc(Nc4ccc(S(=O)(=O)O)cc4)n3)c(S(=O)(=O)O)c2)c2c1C(=O)c1ccccc1C2=O	0.891µM*	16.2%[56.1 µM]	·	20µM*	?	0.631µM*	·	10µM*	0.708µM*	·
O=[N+]([O-])c1cc(/C=N\Nc2nccs2)ccc1O	11.2µM*	?	28.2µM*	?	-6.0%	7.08µM*	10µM*	16.3%	1.58µM*	8.91µM*
O=C(O)CSc1cc(C(=O)c2ccccc2O)cn2c(=O)c3c4c(sc3nc12)CCCC4	1.9%	·	25.1µM*	-5.0%	·	?	-17.8%	?	3.98µM*	?	BLM inh-2=32.4µM*
C=C(Cl)COc1ccc2c(CCC)cc(=O)oc2c1	-2.7%	89.1µM*	-6.5%	-8.2%	-3.5%	15.0%	·	·	-27.4%	·
N#Cc1cc2nc(O)c(O)nc2cc1[N+](=O)[O-]	1.6%	6.9%[56.1 µM]	1.1%	-7.2%	-15.8%	?	·	-10.1%[57.1 µM]	-82.4%	·
CCOC(=O)C1=C(C)NC(C)=C(C(=O)OCC)C1c1c(F)c(F)c(F)c(F)c1F	·	·	·	-25.4%	·	·	·	·	·	·
CCc1cc(-c2oncc2-c2ccc(OC)cc2)c(O)cc1OC	-16.1%	8.2%	-20.8%	-26.9%	·	-0.2%	·	·	·	·
O=C(OC1Cc2c(O)cc(O)cc2OC1c1cc(O)c(O)c(O)c1-c1c(C2Oc3cc(O)cc(O)c3CC2OC(=O)c2cc(O)c(O)c(O)c2)cc(O)c(O)c1O)c1cc(O)c(O)c(O)c1 (configuration not stated)	4.47µM*	·	7.94µM*	14.1µM*	-5.0%	0.126µM*	·	28.2µM*	0.316µM*	·
Cc1cc(/C=N/NC(=O)c2cccc(N(C)C)c2)c(C)n1-c1cc(C(=O)O)cc(C(=O)O)c1	i	·	4.0%	-28.2%	1.2%[9.22 µM]	28.2µM*	-7.6%	7.5%	?	-4.8%
COc1ccc(/C(C)=N/Nc2ccccc2Cl)c(O)c1	-9.8%	39.8µM*	-4.7%	?	·	?	·	·	?	·
N#C/C(=C/c1ccc(-c2cc(C(=O)O)cc(C(=O)O)c2)o1)c1nc2ccccc2s1	?	·	55.4%	-9.3%	·	?	?	?	14.1µM*	-8.0%
Cc1ccc(C(=O)Nc2nc3nc(-c4ccccc4)cc(=O)n3[nH]2)cc1	-5.4%	44.7µM*	1.3%	-4.1%	14.8%	-0.5%	·	·	?	·
Nc1ncc(S(=O)(=O)Nc2ccc(F)cc2F)cn1	·	1.1%	-2.1%	11.5%	?	·	·	·	·	·
C#CCOCCOCCOCCNc1nc(N2CCN(C(=O)[C@H]([C@@H](C)O)n3cc(CCCCN)nn3)CC2)nc(N2CCN(C(=O)[C@H](Cc3ccc(O)cc3)n3cc(CCO)nn3)CC2)n1	i	2.6%	-8.7%	-3.0%	2.7%	3.4%	·	·	·	·
Cc1nc(SCc2ccc(O)c([N+](=O)[O-])c2)n[nH]1	-5.6%	-2.3%	5.8%	-7.5%	-13.8%	2.1%	·	·	·	·
CN(C(=O)c1ccoc1)c1ccccc1I	1.6%	2.6%	2.4%	·	·	11.0%	·	·	·	·
